Assay [1] is described as follows: viability loss in pontine glioma line – cell-based, SU-DIPG-XVII, MIPE5.0, CellTiter-Glo, qHTS, dose response (AID 1347060; cut-off not given, nearly all actives have AC50 up to about 26 µM;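 as to AC50: cells exposed to compound for 48 hours before viability readout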). The following applies: CellTiter-Glo ATP luminescence. Background: In ATP-based viability assays light output follows the ATP content of the culture.
A short description of assay [2]: viability loss in pontine glioma line – cell-based, SU-DIPG-XIII, MIPE4.0, CellTiter-Glo, qHTS, dose response (AID 1347061; cut-off not given, nearly all actives have AC50 up to about 37 µM;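 also: cells exposed to compound for 48 hours before readout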). The following applies: CellTiter-Glo ATP luminescence.
Assay [3] can be described thus: viability loss in pontine glioma line – cell-based, JHH-DIPG-1, MIPE4.0, CellTiter-Glo, qHTS, dose response (AID 1347062; cut-off not given, nearly all actives have AC50 up to about 27 µM;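 as to AC50: cells exposed to compound for two days before readout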). The following applies: JHH-DIPG-1 viability, CellTiter-Glo ATP luminescence.
Assay [4] is described as follows: viability loss in pontine glioma line – cell-based, SU-DIPG-IV, MIPE4.0, CellTiter-Glo, qHTS, dose response (AID 1347063; cut-off not given, nearly all actives have AC50 up to about 30 µM;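 also: compound exposure lasted 48 hours before the viability readout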). The following applies: CellTiter-Glo ATP luminescence.
Assay [5] can be described thus: viability loss in pontine glioma line – cell-based, SU-DIPG-XXV, MIPE5.0, CellTiter-Glo, qHTS, dose response (AID 1347065; cut-off not given, nearly all actives have AC50 up to about 26 µM;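 also: cells exposed to compound for 48 hours before ATP readout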). The following applies: CellTiter-Glo ATP luminescence.
Assay [6] is described as follows: growth inhibition of DIPG cells – cell-based, MIPE4.0 library, CellTiter-Glo luminescence, qHTS (AID 1347066; cut-off not given, nearly all actives have AC50 up to about 30 µM;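 also: cells exposed to compound for 48 hours before readout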). The following applies: SU-DIPG-VI viability, CellTiter-Glo ATP luminescence.
Assay [7] is described as follows: JHH-DIPG-1 glioma cell viability, MIPE5.0 library, CellTiter-Glo luminescence, qHTS (AID 1347067; cut-off not given, nearly all actives have AC50 up to about 26 µM;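 also: cells exposed to compound for 48 hours before readout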). The following applies: JHH-DIPG-1 glioma viability, CellTiter-Glo ATP luminescence.
Assay [8] can be described thus: growth inhibition of DIPG cells – cell-based, MIPE5.0 library, qHTS (AID 1347068; cut-off not given, nearly all actives have IC50 up to about 30 µM;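 as to IC50: cells exposed to compound for 48 hours before viability readout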). The following applies: SU-DIPG-XXV viability.
A short description of assay [9]: compounds altering HSF1 focus formation in cells – imaging, Selleck Cancer Library (AID 1347162; in the data active = plate-normalised HSF1 focus index below about 0.46). The following applies: human cells, HSF1 nuclear foci imaging, at 10 µM; SSMD: measured here: HSF1 foci SSMD mean; cell count: measured here: cell number; plate-normalised HSF1 focus index: stronger effect = lower value.
Assay [10] is described as follows: drug combination growth inhibition, ovarian cancer – cell-based, oncology-focused library, rucaparib conditional, profiling panel (AID 1508598). The following applies: patient-derived ovarian cancer cells, CellTiter-Glo viability, 144 h, stronger effect = lower value.

The structures appear in SMILES notation. Inconclusive results are not listed. Calls of active or inactive are those of the source.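 The calls were made as follows, unless noted: active = normalized viability below 100% at a tested concentration; inactive = the rest.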

Consider seven compounds from PubChem BioAssay.

Turning to `CC(=O)N[C@H]1[C@H](O[C@@H]2c3ccc(c(Cl)c3)Oc3cc4cc(c3O[C@@H]3O[C@H](CO)[C@@H](O)[C@H](O)[C@H]3NC(=O)CCCCCCCC(C)C)Oc3ccc(cc3Cl)C[C@H]3NC(=O)[C@H](N)c5ccc(O)c(c5)Oc5cc(O)cc(c5)[C@H](NC3=O)C(=O)N[C@H]4C(=O)N[C@H]3C(=O)N[C@@H]2C(=O)N[C@@H](C(=O)O)c2cc(O)cc(O[C@H]4O[C@H](CO)[C@@H](O)[C@H](O)[C@@H]4O)c2-c2cc3ccc2O)O[C@H](CO)[C@@H](O)[C@@H]1O`, the result in [1], in [2], in assay [3], in assay [4], in [5] and in assay [6] was inactive. Also, the result in assay [7] and in assay [8] was inactive.

As for `CN[C@@H](C)[C@H]1[C@H](O)C[C@@]2(C)[C@@H]3CC[C@H]4C(C)(C)[C@@H](NC)CC[C@@]45C[C@@]35CC[C@]12C`, the outcome in assay [1], in [2], in assay [3], in assay [4], in assay [5] and in assay [6] was inactive. Also, the compound was called inactive in [7] and in assay [8].

As for `O=C1CCC[C@@H]2[C@H]3CCC[N+]4([O-])CCC[C@@H](CN12)[C@@H]34` (stereo partly specified), the call in [1], in assay [2], in assay [3], in [4], in assay [5] and in assay [6] was inactive. Also, the compound was called inactive in assay [7] and in [8].

The term AC50 denotes the concentration giving half of the maximal activity seen. For orientation: IC50 means the concentration needed to halve the response being measured. Regarding `CCC[C@@H](C=O)NC(=O)[C@H](CC(C)C)NC(=O)[C@H](CC(C)C)NC(=O)OCc1ccccc1`, the AC50 in assay [1] was 332 nM (active); in assay [2] it was 935 nM (active); in [3], 372 nM (active); in [4], 148 nM (active); in assay [5], 186 nM (active); in [6] it was 526 nM (active). Further, the AC50 in assay [7] is 525 nM (active). Besides, the IC50 in assay [8] is 590 nM (active).

For the compound `C=C1C(=O)OC(CCCCCCCC)C1C(=O)O` (stereo unspecified), the compound was called inactive in [1], in assay [2], in assay [3], in [4], in [5] and in assay [6]. The result in assay [7] and in assay [8] was inactive.

Take `C[C@@H]1CC[C@@]2(OC1)OC1CC3C4CC=C5CC(O)CCC5(C)C4CCC3(C)C1[C@@H]2C` (stereo partly specified): the outcome in assay [1], in assay [2], in assay [3], in [4], in [5] and in assay [6] was inactive. Moreover, the compound was called inactive in assay [7] and in assay [8].

As usually defined, the viability is a read-out of living cells in per cent, often relative to untreated cells. With `CN(C)C/C=C/C(=O)Nc1cc2c(Nc3ccc(F)c(Cl)c3)ncnc2cc1O[C@H]1CCOC1`, the AC50 in [1] is 13200 nM (active); in assay [2] it was 23500 nM (active); in [3], 16600 nM (active); in assay [4], 16600 nM (active); in assay [5], 8330 nM (active); in [6] it was 29600 nM (active). Further, the concentration at half-maximal activity (AC50) in assay [7] was 9340 nM (active). Further, the IC50 in [8] is 4170 nM (active). In assay [9], this compound had an SSMD of -10.2. In assay [9], this compound had a cell count of 6000. The plate-normalised HSF1 focus index in assay [9] is 0.64 (inactive). The viability in [10] (at 0.000305 µM, OCI-C5x cells, with rucaparib 10 µM, 100% = cells with rucaparib alone) was 118% (inactive); in assay [10] (at 0.000305 µM, OCI-C5x cells, without rucaparib), 114% (inactive); in assay [10] (at 0.000305 µM, OCI-P5x cells, with rucaparib 20 µM, 100% = cells with rucaparib alone), 123% (inactive); in assay [10] (at 0.000305 µM, OCI-P5x cells, without rucaparib) it was 107% (inactive); in [10] (at 0.00122 µM, OCI-C5x cells, with rucaparib 10 µM, 100% = cells with rucaparib alone), 116% (inactive); in assay [10] (at 0.00122 µM, OCI-C5x cells, without rucaparib), 100% (active). For the same compound, the viability in assay [10] (at 0.00122 µM, OCI-P5x cells, with rucaparib 20 µM, 100% = cells with rucaparib alone) is 97.9% (active); in assay [10] (at 0.00122 µM, OCI-P5x cells, without rucaparib), 99.7% (active); in assay [10] (at 0.00488 µM, OCI-C5x cells, with rucaparib 10 µM, 100% = cells with rucaparib alone) it was 107% (inactive); in assay [10] (at 0.00488 µM, OCI-C5x cells, without rucaparib) it was 80.6% (active); in assay [10] (at 0.00488 µM, OCI-P5x cells, with rucaparib 20 µM, 100% = cells with rucaparib alone), 117% (inactive); in [10] (at 0.00488 µM, OCI-P5x cells, without rucaparib), 99.9% (active). Also, the viability in [10] (at 0.0195 µM, OCI-C5x cells, with rucaparib 10 µM, 100% = cells with rucaparib alone) was 70.1% (active); in assay [10] (at 0.0195 µM, OCI-C5x cells, without rucaparib) it was 66.7% (active); in assay [10] (at 0.0195 µM, OCI-P5x cells, with rucaparib 20 µM, 100% = cells with rucaparib alone), 102% (inactive); in assay [10] (at 0.0195 µM, OCI-P5x cells, without rucaparib), 96.3% (active); in [10] (at 0.0781 µM, OCI-C5x cells, with rucaparib 10 µM, 100% = cells with rucaparib alone), 67.5% (active); in assay [10] (at 0.0781 µM, OCI-C5x cells, without rucaparib), 69.5% (active). For the same compound, the viability in assay [10] (at 0.0781 µM, OCI-P5x cells, with rucaparib 20 µM, 100% = cells with rucaparib alone) was 122% (inactive); in [10] (at 0.0781 µM, OCI-P5x cells, without rucaparib), 94.8% (active); in [10] (at 0.313 µM, OCI-C5x cells, with rucaparib 10 µM, 100% = cells with rucaparib alone), 62.7% (active); in assay [10] (at 0.313 µM, OCI-C5x cells, without rucaparib), 63.1% (active); in [10] (at 0.313 µM, OCI-P5x cells, with rucaparib 20 µM, 100% = cells with rucaparib alone), 120% (inactive); in assay [10] (at 0.313 µM, OCI-P5x cells, without rucaparib), 94.2% (active). Besides, the viability in [10] (at 1.25 µM, OCI-C5x cells, with rucaparib 10 µM, 100% = cells with rucaparib alone) was 6.05% (active); in assay [10] (at 1.25 µM, OCI-C5x cells, without rucaparib), 46% (active); in assay [10] (at 1.25 µM, OCI-P5x cells, with rucaparib 20 µM, 100% = cells with rucaparib alone), 8.68% (active); in assay [10] (at 1.25 µM, OCI-P5x cells, without rucaparib) it was 66.6% (active); in [10] (at 5 µM, OCI-C5x cells, with rucaparib 10 µM, 100% = cells with rucaparib alone) it was 3.87% (active); in assay [10] (at 5 µM, OCI-C5x cells, without rucaparib), 22.5% (active). Also, the viability in assay [10] (at 5 µM, OCI-P5x cells, with rucaparib 20 µM, 100% = cells with rucaparib alone) is 0.219% (active); in [10] (at 5 µM, OCI-P5x cells, without rucaparib), 6.79% (active).
